We go through 14 compounds from PubChem BioAssay (NCI).

Common to all, as to experiment: NCI-60 one-dose screen, 48 h (100 = growth as untreated, 0 = no growth, -100 = all killed)
What all share (conditions): 10 µM unless noted

Assay [1] relates to NCI-H23 lung.
The subject of assay [2] is NCI-H226 lung.
Assay [3] relates to NCI-H322M lung.
Assay [4] relates to HOP-62 NSCLC.
Assay [5] relates to NCI-H460 lung.
The subject of assay [6] is HOP-92 NSCLC.
Assay [7] concerns NCI-H522 lung.
Assay [8] has as its system A549/ATCC NSCLC.
Assay [9] concerns 786-0 renal.
In assay [10] the test system is COLO 205 colon.
Assay [11] has as its system DU-145 prostate.
Assay [12] has as its system K-562 leukemia.
The test system of assay [13] is MALME-3M melanoma.
For assay [14], the system named is MDA-MB-231 breast.
Assay [15] relates to RXF 393 renal.
For assay [16], the system named is SF-268 CNS.
The subject of assay [17] is SF-295 CNS.
Assay [18] deals with SF-539 CNS.
Assay [19] has as its system UACC-257 melanoma.
In assay [20] the test system is M14 melanoma.

About 83,000 compounds went through this panel and 20% of them were active in at least one assay; those are over-represented in the sample as a whole.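 In brief: 96-well plates, 48 h treatment, single concentration, percent growth endpoint.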 Values without a mark were called inactive. Activity calls are given as the source filed them. How the source made its calls: active means growth percent below 10; inactive means the rest.

As to `COc1cc(-c2csc(NC(=O)Nc3cccc(C(F)(F)F)c3)n2)cc(OC)c1OC`, the growth is 27.8% in assay [1]; 55.6% in [2]; 68.3% in assay [3]; 63.6% in assay [4]; 53.8% in assay [5]; 47.8% in [6]. In addition, the growth in assay [7] was 40.7%; in assay [8], 34.2%; in assay [9], 64.2%; in assay [10], 75.4%; in assay [11], 55.9%; in [12], 31.6%. The growth in assay [13] is 88.3%; in [14] it was 63.8%; in assay [15], 71.4%; in assay [16], 65%; in assay [17], 21.7%; in assay [18], 67.1%. Further, the growth was 83.2% in assay [19] and 47.8% in assay [20].
As to `O=C(N=Nc1c(Cl)c(O)c2ccccc2c1O)C(=O)Nc1cccc(C(F)(F)F)c1`, the growth in assay [1] is 71.5%; in assay [2], 88.5%; in assay [3] it was 63.4%; in assay [4], 47.9%; in [5], 79.8%; in [6] it was 79.2%. In addition, the growth is 8.55% (active) in assay [7]; 87.1% in [8]; 90.3% in [9]; 47.3% in assay [10]; -38.7% (active) in assay [11]; 57.6% in assay [12]. Further, the growth in assay [13] was 10.7%; in assay [14], 56.6%; in assay [15], 81.5%; in assay [16], 68.2%; in [17] it was 41.1%; in [18] it was 102%. The growth in assay [19] was 100%; in assay [20] it was 32.8%.
For the compound `COc1ccc(-c2oc(=O)ccc2-c2cc(OC)c(OC)c(OC)c2)cc1F`, the growth was 81.4% in assay [1]; 82.9% in assay [2]; 95.4% in assay [3]; 67.3% in [4]; 56.3% in assay [5]; 62.6% in assay [6]. Further, the growth in [7] was 50.8%; in assay [8], 27.8%; in assay [9], 75.2%; in [10], 57.5%; in assay [11], 109%; in [12], 26.7%. Moreover, the growth in assay [13] is 68.9%; in assay [14] it was 77.3%; in assay [15], 90.9%; in assay [16] it was 95.3%; in assay [17], 62.4%; in assay [18], 80.4%. Also, the growth in [19] was 66.4%; in assay [20], 60.8%.
Consider `O=C(CI)NCCNc1cccc2c(S(=O)(=O)O)cccc12`, for which the growth in assay [1] was 95.1%; in [2], 103%; in [3], 98%; in [4], 107%; in [5], 105%; in assay [6], 102%. The growth was 107% in [7]; 110% in [8]; 101% in assay [9]; 105% in assay [10]; 96.3% in assay [11]; 110% in [12]. The growth was 103% in assay [13]; 93.5% in assay [14]; 101% in assay [15]; 93.3% in [16]; 98.5% in assay [17]; 105% in [18]. For the same compound, the growth in assay [19] is 108%; in assay [20], 98.4%.
Consider `COc1ccc(-c2nsc3c2NC(=O)CC3c2cccc(F)c2)cc1` (stereo not given), for which the growth was 59% in assay [1]; 76.5% in [2]; 53.6% in assay [3]; 60.2% in assay [4]; 10.4% in assay [5]; 52.7% in assay [6]. The growth is 4.49% (active) in [7]; 34.3% in assay [8]; 80% in assay [9]; 25.8% in [10]; 53.7% in [11]; 13.9% in [12]. Also, the growth in assay [13] is 42.7%; in assay [14], 44.7%; in assay [15], 50.9%; in assay [16] it was 62%; in assay [17], 61.5%; in assay [18], 54.7%. Also, the figures for the growth in [19] and in assay [20] were 65.7% and 32.6%, respectively.
Take `ClCc1cccc(CSc2ncnc3c2ncn3Cc2cccc(CCl)c2)c1`: the growth was 33.9% in assay [1]; -54.8% (active) in [2]; 101% in assay [3]; -38.8% (active) in assay [4]; 36.7% in [5]; 99.3% in [6]. The growth in assay [7] is -69.8% (active); in [8], 88.7%; in assay [9] it was 13%; in assay [10], 26.3%; in assay [11], 50.4%; in assay [12], 14.2%. For the same compound, the growth is 41.7% in assay [13]; 12% in [14]; -20.2% (active) in assay [15]; 17% in assay [16]; 92% in [17]; 58.2% in [18]. Besides, the values for the growth in assay [19] and in assay [20] were 42.5% and -71.8% (active), respectively.
As to `CNCc1cccc2c1OCCOCCOCCC(C)S(=O)(=O)c1ccc(cc1)-c1cnc(N)c(n1)C(=O)N2` (stereo not given), the growth is 77.9% in assay [1]; 31.6% in assay [2]; 67% in assay [3]; 37.7% in assay [4]; 11.2% in assay [5]; 80.3% in [6]. Besides, the growth is 34.4% in assay [7]; 33% in assay [8]; 10.6% in [9]; 33.7% in assay [10]; 24.1% in assay [11]; 7.1% (active) in assay [12]. The growth in [13] was 75.3%; in assay [14], 57.4%; in assay [15] it was 16.4%; in assay [16], 54.2%; in assay [17], 98.8%; in assay [18], 25%. Also, the growth is 50.6% in [19] and 52% in assay [20].
Take `[Ag].[Ag].[NH-]S(=O)(=O)c1ccc(N=Nc2cc(N=Nc3ccc(S([NH-])(=O)=O)cc3)c3c(NC(=O)C(Cl)Cl)cccc3c2OC(=O)C(Cl)Cl)cc1.[c-]1nccs1.[c-]1nccs1`: the growth is 93.8% in assay [1]; 90.8% in assay [2]; 97.2% in [3]; 78.9% in assay [4]; 56.7% in assay [5]; 60.7% in assay [6]. The growth in [7] is -86.4% (active); in assay [8], 83.5%; in assay [9], 106%; in assay [10], 6.93% (active); in assay [11], 70.1%; in assay [12] it was 83.8%. Besides, the growth in assay [13] is 67.4%; in assay [14], 49.5%; in [15], 71.5%; in assay [16] it was 78.6%; in assay [17], 81.6%; in assay [18] it was 95.7%. Further, the results for the growth in assay [19] and in [20] were 82.4% and 97.4%, respectively.
For the compound `CCCc1n(Cc2ccc3ccccc3n2)cc[n+]1Cc1ccc2ccccc2c1`, the growth in assay [1] was -11.6% (active); in assay [2] it was 12.3%; in assay [3], 25.7%; in assay [4], 8.38% (active); in assay [5] it was 7.73% (active); in assay [6], -18.6% (active). Moreover, the growth in assay [7] is -0.784% (active); in assay [8], 39.1%; in assay [9] it was 34.7%; in assay [10], -50% (active); in [11], 28.6%; in assay [12] it was 5.05% (active). Further, the growth in assay [13] was -27.3% (active); in [14], -5.49% (active); in [15], 3.02% (active); in assay [16] it was 17%; in [17] it was 4.45% (active); in assay [18] it was 12.7%. Moreover, the results for the growth in [19] and in [20] were -9.42% (active) and 3.06% (active), respectively.
As for `CCCCCCCCCCCCCCCc1cc(O)ccc1[N+](=O)[O-]`, the growth was 79.6% in assay [1]; 96.9% in [2]; 100% in assay [3]; 96% in [4]; 102% in assay [5]; 59.9% in assay [6]. Also, the growth in assay [7] is 28%; in assay [8], 96.8%; in assay [9] it was 97.9%; in assay [10], 96%; in [11], 104%; in [12], 67.7%. Further, the growth in assay [13] was 96.4%; in assay [14], 69.2%; in assay [15], 95%; in assay [16], 91.6%; in [17], 94.3%; in assay [18], 103%. The results for the growth in assay [19] and in assay [20] were 87.3% and 93.1%, respectively.
Regarding `CC(=O)c1cc(C(=O)c2ccc3c(c2)Sc2ccccc2N3)c2c(C)cccn12`, the growth in assay [1] was 27%; in assay [2], 47.8%; in [3] it was 37.4%; in assay [4] it was 19.1%; in [5], 6.41% (active); in assay [6], 94%. Also, the growth is 12.5% in [7]; 19.5% in assay [8]; 4.46% (active) in assay [9]; -43.7% (active) in assay [10]; 13.9% in assay [11]; 7.8% (active) in assay [12]. The growth in assay [13] is 62.3%; in assay [14], 19.7%; in assay [15], -7.81% (active); in [16] it was 28.4%; in assay [17], 4.09% (active); in [18], -28.4% (active). Also, the results for the growth in [19] and in assay [20] were 77% and 16.9%, respectively.
Regarding `CC(=O)Nc1nonc1-c1nc2ccccc2n1Cc1ccc(C(C)(C)C)cc1`, the growth is 86.7% in assay [1]; 76.6% in [2]; 83% in [3]; 101% in [4]; 79.3% in assay [5]; 57.1% in assay [6]. In addition, the growth in assay [7] is 85.1%; in assay [8], 72.2%; in assay [9], 70.2%; in [10], 98.5%; in assay [11] it was 79.9%; in [12], 30.2%. Also, the growth was 90.5% in assay [13]; 92.8% in [14]; 65.8% in [15]; 67.2% in [16]; 79.6% in assay [17]; 89% in [18]. The growth in assay [19] and in assay [20] was 92% each time.
For the compound `CC[C@H](Nc1nc(N)nc(N)c1Cl)c1nc2cccc(NCc3ccc(C(=O)NO)cc3)c2c(=O)n1-c1ccccc1`, the growth is -71.6% (active) in assay [1]; 4.53% (active) in assay [2]; 35.8% in [3]; 11.6% in assay [4]; 1.8% (active) in assay [5]; -15.7% (active) in assay [6]. The growth in assay [7] is -13.5% (active); in assay [8], -4.67% (active); in [9], 3.36% (active); in [10] it was -20.1% (active); in assay [11] it was -0.88% (active); in assay [12] it was 3.11% (active). Moreover, the growth is 20.2% in assay [13]; -10.8% (active) in assay [14]; -52.5% (active) in [15]; 4.81% (active) in assay [16]; 13.2% in assay [17]; -74.2% (active) in [18]. Besides, the values for the growth in assay [19] and in assay [20] were -0.0784% (active) and -13% (active), respectively.
`COc1cc2nccc(Oc3ccc(NC(=O)C4(C(=O)Nc5c(F)cc(F)cc5F)CC4)cc3)c2cc1Oc1ccc(N)cn1`: the growth was 53.6% in [1]; 37.7% in [2]; 74.8% in [3]; 67.7% in assay [4]; 65.4% in assay [5]; 2.04% (active) in [6]. Further, the growth in assay [7] is 55%; in [8], 48%; in [9], 96.5%; in assay [10], 44.3%; in assay [11] it was 80.7%; in [12], 7.69% (active). For the same compound, the growth was 59% in [13]; 65.9% in assay [14]; 65.8% in assay [15]; 55.5% in assay [16]; 30.6% in [17]; 21.2% in [18]. The growth in assay [19] is 53.8%; in assay [20], 56.9%.
